Structures are written as SMILES. Unmarked numbers belong to inactive results. For some of these results: Potency and affinity values are given separately. The source made the active and inactive calls. Unless noted, no rule for the calls is given here.

Assay [1] is described as follows: antimalarial activity against Dd2 strain (AID 2302;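 active = growth inhibition above 50% at the single 2 µM test dose, taken to imply half-maximal potency below 2 µM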;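 also: 0% = DMSO untreated growth and 100% = chloroquine plus artemisinin killed control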). Particulars: P. falciparum Dd2 in RBCs, LDH growth readout, 72 h; at 2 µM; active compounds read high.
Assay [2] in a line: HepG2 cytotoxicity, primary screen, cytotoxicity control for P. falciparum antimalarial project, cell-based, ATP luminescence (AID 2303;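 active = inhibition above 50%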;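 also: 0% = DMSO wells and 100% = digitonin-killed cells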). Particulars: HepG2 viability, 24-48 h, at 10 µM, active compounds read high.
The target of assay [3] is L-lactate dehydrogenase (Plasmodium falciparum (isolate CDC / Honduras)) (UniProt Q27743). The assay can be described thus: PfLDH activity inhibition – cell lysate, 3D7 strain, counter-screen for P. falciparum growth inhibition project (AID 2304).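 Also: 0% = vehicle and 100% = reference inhibitor.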 Particulars: P. falciparum 3D7 crude extract, LDH APAD/NBT absorbance; at 2 µM; active compounds read high. (In general: The purpose of a counterscreen is to sort out artefacts and off-target activity.)
Chain of L-lactate dehydrogenase (Plasmodium falciparum (isolate CDC / Honduras)) (Q27743 whole entry, looked up): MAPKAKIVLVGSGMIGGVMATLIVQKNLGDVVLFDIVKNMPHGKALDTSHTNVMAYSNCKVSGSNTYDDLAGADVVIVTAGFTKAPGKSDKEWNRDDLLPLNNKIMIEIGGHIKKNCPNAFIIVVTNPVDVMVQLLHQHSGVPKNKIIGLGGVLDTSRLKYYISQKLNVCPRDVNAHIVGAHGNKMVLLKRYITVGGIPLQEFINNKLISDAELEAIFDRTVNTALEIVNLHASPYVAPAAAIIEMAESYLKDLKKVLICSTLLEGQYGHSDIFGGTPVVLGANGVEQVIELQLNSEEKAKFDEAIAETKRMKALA

Assay [4] can be described thus: inhibition of 3D7 malaria parasite growth – strain 3D7 (AID 2306).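 Also: 0% = DMSO wells and 100% = chloroquine plus artemisinin control wells.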 Particulars: P. falciparum 3D7 erythrocytic growth, LDH absorbance, 72 h; at 2 µM; active compounds read high.
Assay [5] deals with Calcium-dependent protein kinase 1 (Plasmodium falciparum (isolate 3D7)) (UniProt P62344). As to the kind of experiment: PfCDPK1 kinase inhibitors, biochemical, TCAMS library (AID 1159585; cut-off not given, nearly all actives have IC50 up to about 0.98 µM;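 also: inhibitors leave more ATP so luminescence rises with inhibition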). Particulars: recombinant PfCDPK1, Kinase-Glo ATP depletion luminescence. (In general: In Kinase-Glo more light means more ATP remaining.)
Chain of Calcium-dependent protein kinase 1 (Plasmodium falciparum (isolate 3D7)) (P62344 whole entry, looked up): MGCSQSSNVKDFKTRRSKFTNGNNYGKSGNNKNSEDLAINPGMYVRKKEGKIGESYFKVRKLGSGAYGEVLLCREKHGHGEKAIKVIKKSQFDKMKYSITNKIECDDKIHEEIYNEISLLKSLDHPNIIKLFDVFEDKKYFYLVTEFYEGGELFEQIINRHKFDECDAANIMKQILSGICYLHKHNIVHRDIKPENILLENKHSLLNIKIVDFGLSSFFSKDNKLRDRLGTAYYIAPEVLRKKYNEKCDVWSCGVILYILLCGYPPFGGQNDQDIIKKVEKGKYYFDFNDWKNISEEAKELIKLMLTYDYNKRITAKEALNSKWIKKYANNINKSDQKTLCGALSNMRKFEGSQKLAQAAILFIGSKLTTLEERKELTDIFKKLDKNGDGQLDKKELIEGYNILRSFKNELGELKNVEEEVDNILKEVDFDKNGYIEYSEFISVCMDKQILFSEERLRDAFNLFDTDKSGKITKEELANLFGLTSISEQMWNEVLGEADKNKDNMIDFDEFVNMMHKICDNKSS
The target in assay [6] is Plasmodium falciparum protein kinase 6 (PK6, PF3D7_1337100) (UniProt Q8IDW1). The assay can be described thus: PfPK6 kinase inhibitors, biochemical, TCAMS library (AID 1159586). Particulars: recombinant PfPK6, Kinase-Glo ATP depletion luminescence.
Chain of Plasmodium falciparum protein kinase 6 (PK6, PF3D7_1337100) (Q8IDW1 1-305): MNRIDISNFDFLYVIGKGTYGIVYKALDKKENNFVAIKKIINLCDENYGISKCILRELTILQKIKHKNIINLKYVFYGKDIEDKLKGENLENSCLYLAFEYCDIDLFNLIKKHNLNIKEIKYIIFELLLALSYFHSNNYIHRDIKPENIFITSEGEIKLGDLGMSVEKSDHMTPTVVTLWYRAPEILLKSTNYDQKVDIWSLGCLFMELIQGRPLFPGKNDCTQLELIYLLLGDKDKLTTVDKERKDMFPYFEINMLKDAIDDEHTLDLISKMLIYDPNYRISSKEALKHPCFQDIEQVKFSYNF
Assay [7] addresses Protein kinase 7 (PK7), Plasmodium falciparum 3D7 (PF3D7_0213400) (UniProt Q7YTF7). As to the kind of experiment: inhibition of Plasmodium PK7 catalytic activity – biochemical, TCAMS antimalarial set, Kinase-Glo luminescence (AID 1159587). Particulars: recombinant PfPK7, Kinase-Glo ATP depletion luminescence.
For assay [8], the target named is Calcium-dependent protein kinase 4 (Plasmodium falciparum (isolate 3D7)) (UniProt Q8IBS5). The assay can be described thus: PfCDPK4 kinase inhibitors, biochemical, TCAMS library (AID 1159588; cut-off not given, nearly all actives have IC50 up to about 0.91 µM). Particulars: recombinant PfCDPK4, Kinase-Glo ATP depletion luminescence.
Chain of Calcium-dependent protein kinase 4 (Plasmodium falciparum (isolate 3D7)) (Q8IBS5 whole entry, looked up): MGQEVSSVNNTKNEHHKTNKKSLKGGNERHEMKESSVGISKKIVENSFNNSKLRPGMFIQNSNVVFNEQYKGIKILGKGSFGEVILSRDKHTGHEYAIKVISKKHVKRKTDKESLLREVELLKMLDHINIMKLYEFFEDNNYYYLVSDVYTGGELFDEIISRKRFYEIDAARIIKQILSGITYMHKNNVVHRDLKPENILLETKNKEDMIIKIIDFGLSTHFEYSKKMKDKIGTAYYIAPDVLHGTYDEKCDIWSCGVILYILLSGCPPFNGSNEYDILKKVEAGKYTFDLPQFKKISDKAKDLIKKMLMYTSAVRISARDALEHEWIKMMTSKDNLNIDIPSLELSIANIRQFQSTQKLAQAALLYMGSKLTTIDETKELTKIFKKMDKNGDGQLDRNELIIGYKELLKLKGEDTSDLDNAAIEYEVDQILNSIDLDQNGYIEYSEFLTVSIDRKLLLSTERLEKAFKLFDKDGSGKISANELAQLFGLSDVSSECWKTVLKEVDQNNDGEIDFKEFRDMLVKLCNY

Chain of Protein kinase 7 (PK7), Plasmodium falciparum 3D7 (PF3D7_0213400) (Q7YTF7 1-343): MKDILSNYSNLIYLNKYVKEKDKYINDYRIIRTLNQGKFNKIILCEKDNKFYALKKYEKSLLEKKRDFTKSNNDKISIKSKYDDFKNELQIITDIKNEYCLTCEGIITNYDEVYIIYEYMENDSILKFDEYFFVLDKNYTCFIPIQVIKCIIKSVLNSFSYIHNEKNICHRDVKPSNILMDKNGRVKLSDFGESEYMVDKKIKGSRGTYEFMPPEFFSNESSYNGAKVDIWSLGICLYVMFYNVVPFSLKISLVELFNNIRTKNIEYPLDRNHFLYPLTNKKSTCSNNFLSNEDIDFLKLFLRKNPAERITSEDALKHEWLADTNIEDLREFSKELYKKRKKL

Usually inhibition stands for the relative decrease from the control value, in per cent. Regarding `C/C=C/COc1ccc(-c2c(C)[nH]c(C)c(Cl)c2=O)cc1`, the growth inhibition in assay [1] and in assay [4] was 97% (active) each time. Further, the inhibition was 0% in assay [2] and 2% in assay [3]. The outcome in assay [5], in assay [6], in assay [7] and in assay [8] was inactive.

For the compound `Cc1cc(N[C@@H](Cc2ccccc2)C(=O)NCc2cccc(F)c2)nc(NCCCOC(C)C)n1`, the growth inhibition was 94% (active) in assay [1] and 101% (active) in assay [4]. Further, the inhibition is 10% in assay [2] and -2% in assay [3]. For the same compound, the result in assay [5], in assay [6], in assay [7] and in assay [8] was inactive.

As to `O=C(CSc1nccn1Cc1ccco1)Nc1cc(C(F)(F)F)ccc1Cl`, the growth inhibition is 66% (active) in assay [1] and 91% (active) in assay [4]. In addition, the figures for the inhibition in assay [2] and in assay [3] were 9% and -4%, respectively. Moreover, the result in assay [5], in assay [6], in assay [7] and in assay [8] was inactive.

In the case of `OC(CNCc1ccccc1OCc1ccccc1)c1cccc(Cl)c1` (stereo not given), the growth inhibition in assay [1] and in assay [4] was 100% (active) in each case. In addition, the inhibition in assay [2] was -6%; in assay [3] it was 7%. Further, the outcome in assay [5], in assay [6], in assay [7] and in assay [8] was inactive.

For the compound `O=C(NC1CCN(Cc2ccc(Cl)cc2)CC1)c1cn(-c2ccccc2)nc1-c1cccnc1`, the growth inhibition in assay [1] is 9%; in assay [4] it was 93% (active). Moreover, the inhibition in assay [2] was 13%; in assay [3] it was -2%. The result in assay [5], in assay [6], in assay [7] and in assay [8] was inactive.

In the case of `CC1CC1C(=O)NC1CCN(CC2(c3ccccc3)CCCCC2)CC1` (stereo not given), the growth inhibition was 95% (active) in assay [1] and 97% (active) in assay [4]. Further, the inhibition in assay [2] was -1%; in assay [3] it was 0%. Moreover, the outcome in assay [5], in assay [6], in assay [7] and in assay [8] was inactive.

For the compound `CCCCCCCOc1ccc(NC(=O)Nc2ccc(Cn3ncc(N4CCCNCC4)c(Cl)c3=O)cc2)cc1`, the growth inhibition in assay [1] was 28%; in assay [4] it was 87% (active). Also, the inhibition in assay [2] is 60% (active); in assay [3] it was 2%. In addition, the outcome in assay [5], in assay [6], in assay [7] and in assay [8] was inactive.

For the compound `COc1ccc(COc2cc(NCCCN)nc3ccccc23)cc1`, the growth inhibition in assay [1] was 5%; in assay [4], 101% (active). Besides, the figures for the inhibition in assay [2] and in assay [3] were 3% and -4%, respectively. Moreover, the outcome in assay [5], in assay [6], in assay [7] and in assay [8] was inactive.

As to `CC(C)CNCc1cccc(-c2cccc(CN(CCCN3CCN(C)CC3)C(=O)NC3CCCCC3)c2)c1`, the growth inhibition in assay [1] was 84% (active); in assay [4], 100% (active). The inhibition in assay [2] is 16%; in assay [3], 0%. In addition, the result in assay [5], in assay [6], in assay [7] and in assay [8] was inactive.

For the compound `NC(N)=NC(=O)Nc1ccc(Cl)c(Cl)c1`, the figures for the growth inhibition in assay [1] and in assay [4] were 13% and 95% (active), respectively. Moreover, the inhibition is 29% in assay [2] and 1% in assay [3]. Also, the outcome in assay [5], in assay [6], in assay [7] and in assay [8] was inactive.

On to `CCCCC1=CC2C(=O)C(C(=O)OC)=CN=C2C=C1OCc1ccccc1` (stereo not given), for which the growth inhibition in assay [1] was 98% (active); in assay [4], 99% (active). Further, the inhibition in assay [2] was 7%; in assay [3], 2%. Besides, the result in assay [5], in assay [6], in assay [7] and in assay [8] was inactive.

For `O=C(/C=C/c1ccc(F)cc1)NC1CCC(CCN2CCc3ccc(-n4cccn4)cc3CC2)CC1` (stereo not given), the growth inhibition in assay [1] was 16%; in assay [4] it was 89% (active). The figures for the inhibition in assay [2] and in assay [3] were 23% and 3%, respectively. Also, the outcome in assay [5], in assay [6], in assay [7] and in assay [8] was inactive.

On to `Cc1cc(NC(=O)Nc2ccc3ccn(C)c3c2)c2ccccc2n1`, for which the growth inhibition in assay [1] was 69% (active); in assay [4], 102% (active). In addition, the figures for the inhibition in assay [2] and in assay [3] were 11% and -1%, respectively. For the same compound, the outcome in assay [5], in assay [6], in assay [7] and in assay [8] was inactive.

As for `COc1ccccc1CCNc1nc(C)cc(N[C@@H](Cc2ccccc2)C(=O)NCCOc2ccccc2)n1`, the results for the growth inhibition in assay [1] and in assay [4] were 76% (active) and 101% (active), respectively. Also, the inhibition in assay [2] is 20%; in assay [3], 4%. Besides, the result in assay [5], in assay [6], in assay [7] and in assay [8] was inactive.

Take `COc1ccccc1Oc1c(N(C)S(=O)(=O)c2ccc(C(C)C)cc2)nc(C(F)(F)F)nc1N(C)S(=O)(=O)c1ccc(C(C)C)cc1`: the growth inhibition in assay [1] was 98% (active); in assay [4] it was 94% (active). For the same compound, the inhibition in assay [2] is 4%; in assay [3], -6%. Besides, the outcome in assay [5], in assay [6], in assay [7] and in assay [8] was inactive.

Consider `CC(C)NC(=O)c1cccc(-c2ccc(OCCN3CCCC3c3cc4ccccc4[nH]3)cc2)c1` (stereo not given), for which the growth inhibition in assay [1] is 34%; in assay [4], 100% (active). Moreover, the inhibition in assay [2] is 25%; in assay [3] it was -2%. Further, the result in assay [5], in assay [6], in assay [7] and in assay [8] was inactive.

Consider `CN(C)Cc1ccc2cc(NC(=O)c3ccc(-c4ccc(Cl)cc4)cc3)ccc2n1`, for which the growth inhibition in assay [1] was 30%; in assay [4], 86% (active). Also, the inhibition in assay [2] is 60% (active); in assay [3], -1%. Besides, the result in assay [5], in assay [6], in assay [7] and in assay [8] was inactive.

For `O=C(Nc1ccc2nc3n(c(=O)c2c1)CCCCC3)C(=O)N1CCN(c2ccc(F)cc2)CC1`, the growth inhibition in assay [1] was 86% (active); in assay [4] it was 93% (active). Further, the inhibition in assay [2] was 10%; in assay [3], -1%. For the same compound, the result in assay [5], in assay [6], in assay [7] and in assay [8] was inactive.

As for `O=C(Nc1ccc(Oc2ccccc2)cc1)N[C@@H](Cc1ccc(O)cc1)C(=O)NC1CCN(Cc2ccc(O)c([N+](=O)[O-])c2)C1` (stereo not given in full), the results for the growth inhibition in assay [1] and in assay [4] were -3% and 101% (active), respectively. For the same compound, the inhibition in assay [2] is -3%; in assay [3] it was 2%. The outcome in assay [5], in assay [6], in assay [7] and in assay [8] was inactive.

As for `Cc1cc(N[C@@H](Cc2ccccc2)C(=O)NCCOc2ccccc2)nc(Nc2ccccc2)n1`, the growth inhibition in assay [1] is 63% (active); in assay [4], 100% (active). In addition, the inhibition in assay [2] is 2%; in assay [3], -2%. The result in assay [5], in assay [6], in assay [7] and in assay [8] was inactive.

Source of the values: PubChem BioAssay.
